{"source": "PubChem BioAssay AID2284089", "about": "(EPA ToxCast)", "note": "Active and inactive are the calls of the source. The calls were made as follows: active = hit-call score of the fitted dose curve at least 0.9, where 1 is the maximum; inactive = score below 0.9.", "data": [{"molecular_target": "Cytochrome P450 2C19 (Homo sapiens) (UniProt P33261)", "sequence (P33261 whole entry, looked up)": "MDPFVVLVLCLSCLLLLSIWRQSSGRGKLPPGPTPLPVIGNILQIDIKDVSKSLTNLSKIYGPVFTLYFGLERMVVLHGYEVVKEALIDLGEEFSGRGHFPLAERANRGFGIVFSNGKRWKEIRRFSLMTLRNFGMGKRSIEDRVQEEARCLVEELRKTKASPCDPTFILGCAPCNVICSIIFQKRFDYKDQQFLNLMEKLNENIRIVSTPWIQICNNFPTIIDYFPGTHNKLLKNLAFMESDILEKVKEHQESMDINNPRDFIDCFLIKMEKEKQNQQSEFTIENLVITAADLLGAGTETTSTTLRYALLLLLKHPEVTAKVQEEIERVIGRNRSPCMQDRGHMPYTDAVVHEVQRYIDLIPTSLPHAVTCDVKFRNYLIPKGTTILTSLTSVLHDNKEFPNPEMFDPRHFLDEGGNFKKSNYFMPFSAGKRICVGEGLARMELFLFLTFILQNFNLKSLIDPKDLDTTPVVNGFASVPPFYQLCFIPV", "experiment": "ERF_FR_ADME_hCYP2C19_CEC: Eurofins (ERF) CYP450-related Enzyme Activity (ADME) Assay for CYP2C19 Inhibition Assay, CEC Subtrate", "description": "ERF_FR_ADME_hCYP2C19_CEC is a biochemical, single-readout assay that uses extracted gene-proteins in a cell-free assay. Measurements were taken 0.83 hour after chemical dosing in a 96-well plate. See CYP2C19 inhibition (recombinant, CEC substrate).ERF_FR_ADME_hCYP2C19_CEC is an assay component calculated from the ERF_FR_ADME_hCYP2C19_CEC assay. It is designed to measure enzyme activity using a type of enzyme reporter as detected by fluorescence intensity of HFC with fluorimetry technology.Data from the assay component ERF_FR_ADME_hCYP2C19_CEC was analyzed at the assay endpoint, ERF_FR_ADME_hCYP2C19_CEC, in the positive analysis fitting direction relative to acetonitrile as the negative control and baseline of activity. Using a type of enzyme reporter, loss-of-signal activity can be used to understand changes in enzymatic activity as they relate to gene CYP2C19. To generalize the intended target to other relatable targets, this assay endpoint is annotated to the cyp intended target family, where the subfamily is steroidogenesis-related.\nAssay is performed with 1 compound concentration(s) and each concentration tested using 2 replicate", "values": [{"smiles": "O=C(/C=C/c1ccc(O)cc1)CC(=O)/C=C/c1ccc(O)cc1", "AC50": "1.47 µM (active)"}]}]}
